RGS4 inhibitor: Inhibitors of Regulator of G Protein Signaling (RGS) 4: qHTS | AID 504845, 2011 | Transcreener GDP fluorescence polarization, RGS4-accelerated GTP hydrolysis | 390,000 compounds, 0.039% hits | Potency, µM (top dose mostly 114 µM), without a hit: at the top dose activity change, negative = inhibition, actives largely listed as inhibitors; further: potency means the concentration at half of the fitted maximal effect; on the % scale 0 is the no-effect control and ±100 the full control effect; nearly all actives have a fitted effect of over 75% in size
Target sequence (P49798 whole entry, looked up): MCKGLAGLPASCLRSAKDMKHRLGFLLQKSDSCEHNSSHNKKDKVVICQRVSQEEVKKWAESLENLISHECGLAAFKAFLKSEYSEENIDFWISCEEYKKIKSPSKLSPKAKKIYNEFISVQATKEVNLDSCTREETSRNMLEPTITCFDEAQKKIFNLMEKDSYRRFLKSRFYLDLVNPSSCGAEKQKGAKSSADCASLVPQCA
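MLSMR compounds (23 nl, pin-transferred) preincubated 10 min at room temperature with a 500nM (2x) first reagent, then RGS4 at 900nM (2x) plus Transcreener GDP mix added; fluorescence polarization (620/688 nm) read before and after 90 min at 30 °C.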
mIDH1 inhibitor: qHTS for Inhibitors of mutant isocitrate dehydrogenase 1 (IDH1): qHTS | IDH1-R132H enzyme, NADPH consumption, diaphorase/resazurin fluorescence | 390,000 compounds, 0.093% hits | Potency, µM (top dose mostly 76.6 µM), for the others: top-dose activity change, negative = inhibition, actives largely listed as inhibitors | AID 602179, 2012; further: potency means the concentration at half of the fitted maximal effect; on the % scale 0 is the no-effect control and ±100 the full control effect; nearly all actives have a fitted effect of over 65% in size
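IDH1-R132H (0.5 ug/mL) preincubated 30 min with compound, then NADPH (0.016 mM) and alpha-KG (2 mM) added; 80 min at RT, pH 7.5. Remaining NADPH coupled via diaphorase/resazurin to fluorescence (540/590 nm); concentration-response curves normalized to no-enzyme control.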
LDHA block: qHTS assay for inhibitors of human lactate dehydrogenase. activity change, % (values are at about 110 or 230 µM). 480,000 compounds, 0.15% hits. purified LDHA, NADH/diaphorase-resazurin fluorescence; hits give low values. L-lactate dehydrogenase A chain (Homo sapiens), P00338. AID 1347041, 2019; in the data active means activity change below about -30%; inconclusive means mostly about -25% to -30%;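 further: plate controls were DMSO wells for no effect and wells without enzyme for full effect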
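Human LDH5 at 2 nM final in Tris HCl pH 7.4 with 0.06 mM NADH and 0.2 mM pyruvate, reacted 5 minutes at room temperature. Remaining NADH coupled via diaphorase/resazurin; resorufin fluorescence read at 0 and 20 minutes, normalized to enzyme-free and DMSO wells.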
Mito fusion act: qHTS Assay for Small Molecule Inhibitors of Mitochondrial Division or Activators of Mitochondrial Fusion; S. cerevisiae fusion-defective mutant growth rescue, CellTiterGlo 48 h; Potency, µM (titrated, usually from 46.1 µM), inactives show at the highest dose growth rescue (activation), actives largely listed as activators; 320,000 compounds, 0.23% hits; AID 485298, 2010; further: potency means the concentration at half of the fitted maximal effect; % of control where 0% means no effect; nearly all actives have a fitted effect of over 45% in size
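S. cerevisiae fusion-defective temperature-sensitive mutants (e.g. fzo1-1, mgm1-5) grown 48 h at 37C in YPEG (ethanol/glycerol non-fermentable) medium with 23 nl compound per well; growth rescue read as CellTiterGlo luminescence.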
ClpP mod: qHTS Assay for Activators of ClpP | purified B. subtilis ClpP, FRET peptide cleavage, 20 min | Potency, µM (series often up to 57.5 µM), inactives show top-dose activity change, negative = active | 340,000 compounds, 1.9% hits; active means well fitted falling curve with a large enough effect; inconclusive means small, poorly fitted or top-dose-only effect; inactive means no such curve, though single readings can be large or run the other way; further: potency means the concentration at half of the fitted maximal effect; the source files actives as falling curves though it sought activators and does not explain the sign; nearly all actives have a fitted effect of over 65% in size
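Purified B. subtilis ClpP, 10 microg/mL final in Tris/HCl pH8 with KCl, BSA, glycerol and Tween-20, cleaved an Abz/nitrotyrosine-quenched decapeptide. Fluorescence (ex 320, em 430) was read at 0 and 20 min at room temperature. Delta was normalized to 5.8 microM ADEP and DMSO/no-enzyme controls.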
S-ASM inh: Inhibitors of Secretory Acid Sphingomyelinase (S-ASM): qHTS | Sphingomyelin phosphodiesterase (Homo sapiens), P17405 | 340,000 compounds, 0.006% hits | AID 504937, 2011 | Potency, µM (doses to about 57.5 µM), inactives show at the highest dose activity change, negative = inhibition, usual class: inhibitors | placental ASM, HMU-PC fluorogenic substrate, 60 min; further: potency means the concentration at half of the fitted maximal effect
Target sequence (P17405 47-631 limits assumed): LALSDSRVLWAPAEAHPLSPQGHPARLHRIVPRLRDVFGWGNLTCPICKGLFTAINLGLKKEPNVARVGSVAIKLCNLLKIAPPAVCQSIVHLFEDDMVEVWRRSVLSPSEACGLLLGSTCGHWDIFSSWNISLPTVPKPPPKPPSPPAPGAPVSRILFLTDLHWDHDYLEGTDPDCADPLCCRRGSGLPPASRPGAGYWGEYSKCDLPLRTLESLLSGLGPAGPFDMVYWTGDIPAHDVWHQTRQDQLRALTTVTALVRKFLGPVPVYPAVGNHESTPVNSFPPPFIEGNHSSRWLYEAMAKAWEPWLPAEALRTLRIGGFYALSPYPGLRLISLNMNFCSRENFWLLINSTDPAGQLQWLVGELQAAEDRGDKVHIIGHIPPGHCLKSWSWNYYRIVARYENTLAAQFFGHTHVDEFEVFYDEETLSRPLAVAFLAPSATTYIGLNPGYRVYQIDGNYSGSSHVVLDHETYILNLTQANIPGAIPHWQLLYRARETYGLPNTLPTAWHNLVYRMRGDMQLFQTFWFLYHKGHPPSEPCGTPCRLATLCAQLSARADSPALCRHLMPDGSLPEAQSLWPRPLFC
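qHTS format. ASM enzyme prepared from human placenta hydrolyses the fluorogenic substrate HMU-PC0 (9 uM final) over 60 min at 37 °C after a 10 min compound preincubation.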
Active calls of the source: *; ? = inconclusive; . = no result shown; ! = repeats disagree; [ ] = remark or other dose. The sample as a whole holds a higher share of hits than the screen did. Unless noted, the call rests on the fitted dose curve; in most records, active means well fitted curve in the direction sought with a large enough effect; inconclusive means small, poorly fitted or top-dose-only effect, or another doubt; inactive means no such curve, though single readings can be large; an effect the other way counts as inactive or inconclusive.

SMILES | RGS4 inhibitor | mIDH1 inhibitor | LDHA block | Mito fusion act | ClpP mod | S-ASM inh
Cc1ccc(CSc2nc(-c3cccs3)ccc2C#N)cc1 | 12% | -9% | -1 | . | 4% | .
NC(=O)C1CCN(C(=O)C2CCN(S(=O)(=O)Cc3ccc(F)cc3)CC2)CC1 | . | . | -1 | . | . | .
CN(C)CCOCCOc1ccccc1-c1ccccc1 | -23% | 2% | -47* | 7% | 0% | 2%
COc1cccc(/C=C/C(=O)c2c(O)cc(C)oc2=O)c1O | -1% | 7% | 10 | -16% | 0% | -4%
CC1=C/C(=N\NC(=S)Nc2ccc(F)cc2)CC1 | . | . | -3 | . | . | .
COc1cccc(CNC(=O)CSc2nc(=O)n(Cc3ccncc3)c3c2CCC3)c1 | -8% | 0% | -7 | -9% | 13µM* | 0%
CC(C)C(=O)NCc1ccccc1 | . | . | 2 | . | . | .
CCCOc1ccc(-c2nc(C#N)c(N3CCN(C)CC3)o2)cc1 | -26% | 12% | -1 | -9% | 32µM* | -1%
CCN1CCc2c(sc(N)c2C(N)=O)C1 | -5% | 7% | 6 | 2% | 14µM* | 326%
Cc1ccccc1N(CC(=O)N/N=C/c1ccc(N(C)C)cc1)C(=O)c1ccccc1 | 9% | 6% | 0 | 1% | 35µM* | 72%
Cc1cccn2c(=O)c3cc(C(N)=S)c(=N)n(CCCOC(C)C)c3nc12 | ? | 1% | 16 | 4% | 16µM* | 125%
Cc1ccc(/C=C2\CCCC3=C2NC(=S)NC3c2ccc(C)cc2)cc1 (stereo not drawn) | ? | 1% | 0 | 1% | 16µM* | -3%
CCCc1cc(=O)[nH]c(SCc2nnc(-c3ccc(OC)cc3)o2)n1 | . | . | -6 | . | . | .
CC1CCC2(CC1)Nc1ccccc1C(=O)N2c1ccccc1 (stereo not drawn) | -4% | -1% | -4 | 0% | 28µM* | 66%
COc1ccc(NC(=O)CCc2c(C)c3ccc(C)cc3oc2=O)cc1 | . | . | -2 | . | . | .
CC(=O)c1ccc(NC(=O)C(C)N2CCN(C/C=C/c3ccccc3)CC2)cc1 (stereo not drawn) | 7% | -1% | -15 | -1% | . | 5%
Cc1ccccc1CSc1nc2n(n1)C(c1cccs1)C1=C(CCCC1=O)N2 (stereo not drawn) | 5%[11.4 µM] | 2% | -5 | 5% | 22µM* | 198%
COc1ccc(OC)c(/C=N/NC(=O)CC2C(=O)NN=C2C)c1 (stereo not drawn) | 21% | -6% | -4 | -2% | 28µM* | 10%
NC(=O)CSc1nnc(-c2cc(-c3cccs3)nc3ccccc23)o1 | -7% | -1% | -8 | 1% | 25µM* | 373%
CCCc1cc(=O)n2[nH]c(-c3ccc(C)cc3)cc2n1 | -33% | 5% | -5 | -1% | 14µM* | 0%
Cc1cccc(C)c1Nc1ncnc2sccc12 | . | . | 0 | . | . | .
CCCCN(CC)C(=O)CSc1nc2n[nH]c(C)c2c(=N)n1-c1cccc(C)c1 | -8% | -11% | -3 | -2% | -3% | -19%
CCOC(=O)c1cc(C#N)c(SCC(=O)O)[nH]c1=O | 0% | 6% | 6 | 10% | . | 4%
Cc1ccc(Nc2nc(-c3c(C)nc4ccccn34)cs2)cc1 | ? | -7% | 6 | -6% | 28µM* | -2%
COc1cccc2cc(C(=O)NCc3ccc(C(=O)N4CCCCC4)cc3)c(=O)oc12 | . | . | 2 | . | . | .
SMILES | RGS4 inhibitor | mIDH1 inhibitor | LDHA block | Mito fusion act | ClpP mod | S-ASM inh
Cc1ncc(CO)c(/C=N/NC(=O)c2ccoc2C)c1O | 17% | -1% | 5 | -6% | 25µM* | 324%
COc1ccc(Cn2cccc(NC(=O)Nc3cccc(C#N)c3)c2=O)cc1 | -15% | 12% | -7 | -1% | ? | 2%
O=C(c1ccc(Cl)cc1)c1oc2ccccc2c1CS(=O)c1ccc(Cl)cc1 (stereo not drawn) | -21% | 1% | -7 | 5% | -3% | -16%
Cc1nnc(NC(=O)c2cc(=O)c3cc(Cl)cc(Cl)c3o2)s1 | . | . | 13 | . | . | .
COc1ccc(CCNC(=O)c2cnc3sc(N4CCOCC4)nn3c2=O)cc1 | 19% | -8% | -2 | . | 28µM* | .
COc1ccc(CNC(=O)c2cc3cccc4c3n2CC(C)S4)cc1 (stereo not drawn) | 0% | 11% | 1 | . | 32µM* | .
Cc1ccccc1N(CC(=O)N/N=C/c1ccccc1Cl)C(=O)c1ccccc1 | 30% | 0% | -23 | 0% | 0% | -3%
CCOC(=O)Nc1ccccc1 | . | . | -5 | . | . | .
Cn1c(SCC(=O)NC2CCCCCC2)nnc1-c1ccc(Cl)cc1 | . | . | -21 | . | . | .
COc1cc2c(c(O)c1OC)-c1c(cc(OC)c(OC)c1OC)C[C@@H](C)[C@@H](C)C2 | -20% | 15% | -2 | ? | 1% | 5%
CC(NC(=O)C1(C#N)CCCC1)C12CC3CC(CC(C3)C1)C2 (stereo not drawn) | . | . | 3 | . | . | .
CC1Sc2ccc(S(=O)(=O)N3CCN(c4ccccc4)CC3)cc2NC1=O (stereo not drawn) | -13% | -9% | -6 | 5% | 0% | -5%
COc1ccc(CNC(=O)CCn2c(=O)[nH]c3ccccc3c2=O)cc1 | 26% | 2% | -3 | 4% | 28µM* | 5%
CC1=C(C(=O)Nc2ccc(C)cc2C)C(c2cc(Br)ccc2F)n2ncc(C(=O)Nc3ccc(C)cc3)c2N1 (stereo not drawn) | -8% | 2% | -17 | . | 20µM* | .
CC(C)(C)c1cc(C(=O)N/N=C/c2ccc(O)cc2)n(-c2ccccc2)n1 | -13% | -3% | 0 | -8% | 32µM* | -2%
Cc1cccc(C=Nc2ccc3c(c2)oc2ccccc23)c1O | -46% | 9% | -5 | -13% | 32µM* | -5%
O=C(C[n+]1ccc(Cl)c2ccc(Cl)cc21)c1ccc(F)cc1 | . | . | -2 | . | -1% | .
COc1ccc2oc(C(=O)OC(C)C(=O)NC3(C#N)CCCCC3)c(C)c2c1 (stereo not drawn) | 16% | -2% | -2 | 8% | 25µM* | .
CN(CCCNC(=O)c1ccccn1)CC(F)(F)F | . | . | -1 | . | . | .
Cc1ccc(-c2ccc(CCC(=O)O)n2CC2CCCO2)cc1 (stereo not drawn) | -45% | 0% | -1 | 6% | 25µM* | 331%

Compound activity as filed in PubChem.
